What was measured:
Format in all cases: functional
Plasmodium falciparum [1] = experiment: GSK_TCMDC: Inhibition of Plasmodium falciparum 3D7 in whole red blood cells, using parasite LDH activity as an index of growth. Test compounds present at 2uM
Plasmodium falciparum [2] = experiment: GSK_TCMDC: Inhibition of Plasmodium falciparum Dd2 in whole red blood cells, using parasite LDH activity as an index of growth. Test compounds present at 2uM
HepG2 = experiment: GSK_TCMDC: Percent inhibition of human HepG2 cell line. Test compounds present at 10uM.

SMILES	Inhibition (Plasmodium falciparum [1])	Inhibition (Plasmodium falciparum [2])	Inhibition (HepG2)
Br.CC1(C)NC(N)=NC(=N)N1OCCCCOc1ccc(Cl)cc1C1CCCCC1	93%	97%	56%
Clc1ccc(-c2cnc3ccc(NCCc4cccnc4)nn23)cc1	97%	32%	34%
O=C(NC1CCCCN(Cc2ccccc2O)C1)c1cc(F)cc(F)c1.O=C(O)C(F)(F)F (stereo not drawn)	89%	52%	7%
O=C(O)C(F)(F)F.Oc1ccc(CCNc2nc(NCCOc3ccccc3-c3ccccc3)nc(N3CCNCC3)n2)cc1	93%	17%	22%
CC(C)Nc1cc(C(=O)N[C@@H](Cc2ccccc2)[C@H](O)CNC2CCOCC2)c(F)c(N2CCCCS2(=O)=O)c1.O=CO	98%	98%	2%
CCN1CCN(c2cc(C)c3cc(NC(=O)c4ccc(Br)o4)ccc3n2)CC1	98%	13%	0%
Nc1nc(N)c2c(ccc3c2ccn3CC2CC2)n1	96%	3%	46%
Cc1nc(-c2nc(NCc3ccc4c(c3)OCO4)ncc2-c2ccsc2)sc1C	97%	77%	7%
COc1ccc2nccc([C@@H](O)CN3CCC(NCc4cc5oc(=O)[nH]c5cc4F)CC3)c2c1.O=C(O)C(=O)O	99%	4%	0%
O=C(NCCCCN1CCC(c2ccc3c(c2OCCN2CCCC2)CCCC3)CC1)c1ccc(-c2ccc(C(F)(F)F)cc2)cc1	100%	81%	25%
CS(=O)(=O)c1cccc2sc(N3CCN(C(=O)c4ccc([N+](=O)[O-])o4)CC3)nc12	84%	61%	0%
Cc1cccc2nc(-c3ccc(-c4cccc(NC(=O)COc5ccccc5C(N)=O)c4)s3)[nH]c12	99%	19%	80%
Cc1nc2nc(N)nc(N)c2c(C)c1Cc1ccc(Cl)cc1.Cl	94%	22%	62%
COc1cncc(/C=C/c2cncc(C(=O)NCCc3ccc(Cl)cc3Cl)c2)c1	99%	49%	0%
O=[N+]([O-])c1ccc(N/C(=N\c2ccccc2Br)NCCOc2ccccc2)c(O)c1	88%	70%	6%
CCCNC(=O)Nc1cc2cc(-c3cccc(CN4CCCCC4)c3)ccc2n2c(C)nnc12	100%	50%	60%

SMILES	Inhibition (Plasmodium falciparum [1])	Inhibition (Plasmodium falciparum [2])	Inhibition (HepG2)
CN(c1ccccc1)S(=O)(=O)c1cccc(NC(=O)c2ccc(-n3ccnc3)c([N+](=O)[O-])c2)c1	83%	0%	19%
Cc1noc(-c2ccccc2)c1NC(=O)NC1CCN(CCCCCNC(=O)/C=C/c2ccc(Cl)c(Cl)c2)CC1	93%	0%	0%
COc1cc(-c2nc(-c3ccccc3)c(-c3ccccc3)[nH]2)ccc1OCCN(C)C	100%	100%	0%
CCOC(=O)c1cncc(/C=C/c2cc(C)cnc2N)c1	86%	3%	4%
Cc1cc2c(NC(=O)NC3CCN(CCc4ccccc4Cl)CC3)cccc2cn1.Cl	100%	46%	13%
COc1ccc2nccc([C@@H](O)CN3CCC(NCc4nc5cc(F)c(F)cc5[nH]4)CC3)c2c1.O=C(O)C(=O)O	96%	36%	12%
Cc1cccn2c(=O)c3cc(C(=O)NC4CCCCC4)c(=N)n(CCCn4ccnc4)c3nc12	100%	8%	1%
Fc1ccc(COc2ccc(Nc3ncnc4ccc(I)cc34)cc2Cl)cc1	86%	30%	28%
Cc1cc(C(=O)Nc2ccc3c(c2)CCN3C2CCN(Cc3cc(F)cc(F)c3F)C2)no1 (stereo not drawn)	95%	96%	0%
CCNC(=O)N1CCN(c2nc(-c3ccccc3)nc(COC)c2Cc2ccc(C)cc2)CC1	95%	94%	27%
CC(Cc1ccc(OCCN2CCN(c3ccccc3)CC2)cc1)NCC(O)c1cccc(Cl)c1F.Cl (stereo not drawn)	92%	56%	40%
COc1ccc2nc3cc(Cl)ccc3c(Nc3ccc(C(=O)O)cc3)c2c1.Cl	94%	95%	0%
CCn1c(SC)nnc1C1CCCN(CC(=O)Nc2nc3ccc(OC)cc3s2)C1 (stereo not drawn)	97%	81%	0%
CCOc1ccc(C(=O)Nc2cc3c(c(C(F)(F)F)c2)CCNC3)cc1Cl.Cl	91%	1%	4%
Cc1ccccc1C1CCN(C2CCC(NC(=O)/C=C/c3cccc(F)c3F)CC2)CC1 (stereo not drawn)	89%	45%	57%

— ChEMBL document CHEMBL1157539, “Thousands of chemical starting points for antimalarial lead identification” (Nature, 2010)
